{"source": "PubChem BioAssay AID686940", "about": "(The Scripps Research Institute Molecular Screening Center, 2013)", "note": "About 2,600 (0.7%) of roughly 370,000 compounds were called active. Only a selection was taken, and actives are over-represented in it overall. Values without a mark were called inactive.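 How the source made its calls: active means inhibition above a per-plate cutoff, mean inhibition of test wells between control levels plus 3 SD (cut at about 38% in these data); inactive means the rest.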", "data": [{"biological_target": "COUP transcription factor 2 (Homo sapiens) (UniProt P24468)", "sequence (P24468 whole entry, looked up)": "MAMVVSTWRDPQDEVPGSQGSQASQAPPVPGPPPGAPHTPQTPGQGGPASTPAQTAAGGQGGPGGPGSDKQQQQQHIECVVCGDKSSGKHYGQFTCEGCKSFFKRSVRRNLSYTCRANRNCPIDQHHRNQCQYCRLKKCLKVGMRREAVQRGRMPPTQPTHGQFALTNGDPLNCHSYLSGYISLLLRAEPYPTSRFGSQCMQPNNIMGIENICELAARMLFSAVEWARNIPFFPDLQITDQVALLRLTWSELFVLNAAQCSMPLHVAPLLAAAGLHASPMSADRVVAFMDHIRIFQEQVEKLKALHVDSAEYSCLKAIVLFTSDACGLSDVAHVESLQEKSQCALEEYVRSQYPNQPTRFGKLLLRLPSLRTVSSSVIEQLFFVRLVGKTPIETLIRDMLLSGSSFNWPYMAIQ", "experiment": "NR2F2 transcriptional activity inhibitors, primary screen, cell-based, luciferase reporter, HEK293T, luminescence (AID 686940);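 further: cells cotransfected with COUP-TFII expression vector driving the NGFI-A reporter; 0% = median of COUP-TF2 test wells and 100% = reporter-only cells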", "conditions": "HEK293T NGFI-A luciferase reporter, at 8.6 µM, hits give high values", "values": [{"smiles": "Cc1csc(NC(=O)CN2CCCCCC2)n1", "inhibition": "4.1%"}, {"smiles": "CC(Nc1nc(C(F)(F)F)nc2ccccc12)c1cccs1", "note": "(stereo not drawn)", "inhibition": "-15.1%"}, {"smiles": "CC(C)OCCCNc1ncnc2c1[nH]c1ccc(F)cc12", "inhibition": "62.2% (active)"}, {"smiles": "CC(C)(C)c1cc(C(=O)NN)n(Cc2ccc(Cl)cc2Cl)n1", "inhibition": "12.5%"}, {"smiles": "Cc1ccc(NC(=O)CN(C)CC(=O)Nc2cccc(F)c2)cc1[N+](=O)[O-]", "inhibition": "58.8% (active)"}, {"smiles": "COC(=O)C1CN(CCc2ccccc2)CCS(=O)(=O)N1Cc1ccc(F)cc1", "note": "(stereo not drawn)", "inhibition": "3.48%"}, {"smiles": "COc1ccc(C(=O)Nc2cc(S(=O)(=O)N3CCCC3)ccc2Cl)cc1", "inhibition": "1.63%"}, {"smiles": "CN1CCN(Cc2nc3cc(NC(=O)COc4ccc([N+](=O)[O-])cc4)ccc3n2C)CC1", "inhibition": "10.4%"}, {"smiles": "C[C@@H](NC(=O)c1ccccc1OCC(=O)Nc1ccc(I)cc1)C(=O)N(C)Cc1ccccc1", "inhibition": "3.89%"}, {"smiles": "Cc1nc(C(=O)Nc2ccc(Cl)cc2)sc1C1(C)CC(c2ccccc2)=NO1", "note": "(stereo not drawn)", "inhibition": "5.05%"}, {"smiles": "COc1ccc(-c2cc(-c3nnc(SCc4ccc([N+](=O)[O-])cc4)n3N)[nH]n2)cc1", "inhibition": "11.7%"}, {"smiles": "COc1cccc(CNC(=O)CNS(=O)(=O)c2ccc3nc(C)sc3c2)c1OC", "inhibition": "14.5%"}, {"smiles": "OC[C@@H]1CN(Cc2ccc(-c3ccccc3)cc2)C[C@H](n2cnc3c(NC4CCCC4)ncnc32)O1", "inhibition": "73.9% (active)"}, {"smiles": "COc1cc(C(O)c2nc3ccccc3n2C)cc(OC)c1OC", "note": "(stereo not drawn)", "inhibition": "10.1%"}, {"smiles": "COC[C@@H]1CCCN1c1ccc2c(c1)O[C@H](C)CCN(C1CC1)S2(=O)=O", "inhibition": "-10.8%"}, {"smiles": "C=CCSc1nsc(NC(=O)Nc2cccc(C(C)=O)c2)n1", "inhibition": "38.1% (active)"}, {"smiles": "CC(C)OC(=O)c1sc2nc3c(cc2c1N)C(=O)CCC3", "inhibition": "-22.1%"}, {"smiles": "C=CCN1C(=O)[C@@H](CC(=O)NCC2CCCCC2)[C@]2(C(=O)OC)CCCCC=C12", "inhibition": "2.77%"}, {"smiles": "COc1ccc(Cn2cc(COC(=O)N(C)Cc3ccccc3)nn2)cc1", "inhibition": "3.65%"}, {"smiles": "COc1ccc(-c2nc3ccc(Br)cn3c2Cc2ccc(C)cc2)cc1OC", "inhibition": "-32.3%"}, {"smiles": "CC1(C)CC(N2CCN(C(c3ccccc3)c3ccccc3)CC2)=CC(=[N+]2CCCCC2)C1", "inhibition": "85.2% (active)"}, {"smiles": "COc1ccc(S(=O)(=O)N2C[C@H]3CON(C)[C@H]3C[C@H]2c2cccc(Br)c2)cc1", "inhibition": "10.7%"}, {"smiles": "CCOC(=O)N1CCN(C(=O)C2CCN(Cc3ccc(OC)cc3OC)CC2)CC1", "inhibition": "5.07%"}, {"smiles": "COC(=O)[C@]12C[C@H](CC(=O)NCCc3ccccc3OC)C(=O)N(Cc3ccco3)C1=C[C@H](C(C)C)O[C@@H]2C1CC1", "inhibition": "3.03%"}, {"smiles": "O=C(C1CCN(S(=O)(=O)c2ccccc2)CC1)N1CCN(C2CCCCC2)CC1", "inhibition": "-29.2%"}, {"smiles": "C[C@H]1CCC/C=C/C(=O)c2c(O)cc(O)cc2CC(=O)O1", "inhibition": "38.3% (active)"}, {"smiles": "N=C(N)SCc1cccc2ccccc12", "inhibition": "38.5% (active)"}, {"smiles": "C=CCn1c(SCC(N)=O)nnc1-c1ccccc1OC", "inhibition": "9.3%"}, {"smiles": "CCc1cc(-c2nnn(CCC3COCCO3)c2CC)ccc1-c1cn(Cc2ccc3ccccc3c2)nn1", "note": "(stereo not drawn)", "inhibition": "57.9% (active)"}, {"smiles": "Cc1cc(C(=O)NC2CCCc3c2cnn3-c2cccc(C)c2C)c(C)o1", "note": "(stereo not drawn)", "inhibition": "44.6% (active)"}, {"smiles": "Cc1ccc(NC(=O)CN(C)Cc2ccc(F)cc2)c([N+](=O)[O-])c1", "inhibition": "-11.4%"}, {"smiles": "COC(=O)[C@]12C[C@H](CC(=O)N3CCOCC3)C(=O)N(Cc3ccc(Cl)cc3Cl)C1=C[C@H](C(C)C)O[C@@H]2C1CC1", "inhibition": "1.35%"}, {"smiles": "COC(=O)C12C=C3CC(c4ccccc4)=C3C(=O)N1Cc1[nH]c3ccccc3c1C2", "note": "(stereo not drawn)", "inhibition": "5.87%"}, {"smiles": "CCCCn1c(SCC(=O)N2CCCC2=O)nc2cc(S(N)(=O)=O)ccc21", "inhibition": "-5.45%"}, {"smiles": "CCOC(=O)c1cc(C(=O)Nc2ccc(S(=O)(=O)Nc3ccc(OC)cc3)cc2)nn1C", "inhibition": "8.95%"}, {"smiles": "Cc1ccc(-c2nc(CSCC(=O)NC3CCN(Cc4ccccc4)CC3)c(C)o2)cc1", "inhibition": "44.1% (active)"}, {"smiles": "O=C(Nc1cccc(S(=O)(=O)Nc2ccc(Cl)cc2)c1)c1ccc2c(c1)OCCO2", "inhibition": "50.8% (active)"}, {"smiles": "COC(=O)[C@]12C[C@H](CC(=O)N3CCOCC3)C(=O)N(Cc3ccc(Cl)cc3Cl)C1=C[C@H](COCc1ccccc1)O[C@@H]2C", "inhibition": "-11.3%"}, {"smiles": "COc1cc(C(=O)NCc2nnc(SCC(=O)Nc3nc4ccc(C)cc4s3)o2)cc(OC)c1OC", "inhibition": "-8.42%"}, {"smiles": "O=C(C1CCN(S(=O)(=O)c2cccs2)CC1)N1CCCCCC1", "inhibition": "-11.4%"}, {"smiles": "CCn1c(=O)n2n(c1=O)[C@@]1(C=C3CCCC[C@H]32)N=C(NC(=O)c2ccccc2)N(Cc2ccccc2)[C@H]1Cc1ccccc1", "inhibition": "22.3%"}, {"smiles": "CCN(C(=O)[C@@H](C1CC1)[C@@H](O)c1ccc2ccccc2c1)c1ccccc1", "inhibition": "8.36%"}, {"smiles": "CCc1ccccc1NC(=O)c1cc(-c2ccc3c(c2)OCO3)on1", "inhibition": "-0.24%"}, {"smiles": "Cc1ccc(-n2c(COc3ccccc3)nnc2SCC(=O)Nc2ccc3c(c2)OCCO3)cc1", "inhibition": "9.88%"}, {"smiles": "C#Cc1ccc(NC(=O)C2(C)CCN2C(=O)Cc2ccc(-c3ccccc3)cc2)cc1", "note": "(stereo not drawn)", "inhibition": "66.9% (active)"}, {"smiles": "CCN(CC)C(=O)CC[C@@H]1CC[C@]2(CCCN(S(=O)(=O)C3CCCCC3)C2)O1", "inhibition": "10.7%"}, {"smiles": "O=C(Nc1cc(F)cc(F)c1)OC1CCC12CCC(c1ccccc1)CC2", "note": "(stereo not drawn)", "inhibition": "19%"}, {"smiles": "CCn1c(CNC(=O)c2cc(OC)c(OC)c(OC)c2)cc2cc(C)ccc21", "inhibition": "41.5% (active)"}, {"smiles": "C[C@H](C(=O)N(C)c1ccccc1)[C@@H](O)c1ccc(Cl)cc1", "inhibition": "-16.9%"}, {"smiles": "COc1ccc(C#CCNCc2ccc(OC)cc2OC)cc1", "inhibition": "-3.51%"}, {"smiles": "FC(F)(F)c1cccc(Cn2ccc3ccc(-c4ccc5ccn(Cc6ccccc6)c5c4)cc32)c1", "inhibition": "6.43%"}, {"smiles": "COC(=O)C1CN(CCc2ccccc2)CCS(=O)(=O)N1Cc1cccc(Cl)c1", "note": "(stereo not drawn)", "inhibition": "-5.31%"}, {"smiles": "CCOC(=O)C1(Cc2cccc(OC)c2)CCN(Cc2csc(C(C)=O)c2)CC1", "inhibition": "-6.31%"}, {"smiles": "O=C(CSc1nnc(-c2ccccn2)n1-c1ccc(Cl)cc1)Nc1ccccc1-c1ccccc1", "inhibition": "7.79%"}, {"smiles": "COCCn1c(SCC(=O)Nc2nc(C)cs2)nnc1C(C)C", "inhibition": "-1.64%"}, {"smiles": "C=C(C)C#CC(Cc1ccccc1)N(CC1CC1)/C(N)=N/C(=O)OCc1ccccc1", "note": "(stereo not drawn)", "inhibition": "5.09%"}, {"smiles": "Cc1ccc(-c2nc(C3CCCN(S(=O)(=O)c4ccc(Br)s4)C3)no2)cc1", "note": "(stereo not drawn)", "inhibition": "2.13%"}, {"smiles": "CC(C)Nc1ncnc2c1ncn2[C@H]1CN(Cc2ccncc2)C[C@@H](CO)O1", "inhibition": "-8.36%"}, {"smiles": "C=CCC1(CC=C)CCCN1C(=O)c1cc(COc2ccc(-n3cncn3)cc2)on1", "inhibition": "53% (active)"}, {"smiles": "Cc1ccc(C)c(N2CCN(C(=O)CCCCCn3c(=S)[nH]c4ccc(N5CCOCC5)cc4c3=O)CC2)c1", "inhibition": "44.7% (active)"}, {"smiles": "COc1ccc(C(=O)CSc2nnc(-c3cnccn3)n2-c2ccc(C)cc2)cc1", "inhibition": "3.51%"}, {"smiles": "COC(=O)[C@]12C[C@H](CC(=O)N3CCN(C(=O)C4CC4)CC3)C(=O)N(CCC3=CCCCC3)C1=C[C@H](C(C)C)O[C@@H]2C1CC1", "inhibition": "5.77%"}, {"smiles": "Cc1ccc(-n2c(SCC(=O)Nc3ccc(S(=O)(=O)Nc4nccs4)cc3)nnc2-c2ccncc2)cc1", "inhibition": "3.85%"}, {"smiles": "COc1ccc(-c2nn(C)c(=O)c3ccccc23)cc1NC(=O)COc1ccccc1", "inhibition": "-20.3%"}, {"smiles": "CCN(CC)S(=O)(=O)c1ccc(N(C)Cc2cccc(OC)c2OC)nc1", "inhibition": "1.36%"}, {"smiles": "CN(Cc1cccs1)C(=O)CN1C(=O)c2ccccc2S1(=O)=O", "inhibition": "-15.9%"}, {"smiles": "COC(=O)c1cccc(Cn2ccc3ccc(-c4ccc5ccn(C(=O)c6ccccc6C)c5c4)cc32)c1", "inhibition": "-1.59%"}, {"smiles": "CN(C)CC(=O)N[C@@H]1C[C@@H]2O[C@H](CO)CC[C@@H]2O[C@@H]1CCc1ccc(C#Cc2ccccc2)cc1", "inhibition": "27.3%"}, {"smiles": "O=C(NCCSCc1ccccc1)c1ccc(Cl)c(S(=O)(=O)N2CCOCC2)c1", "inhibition": "11%"}, {"smiles": "COC(=O)[C@]12C[C@H](CC(=O)NCc3ccccc3)C(=O)N(Cc3ccccc3)C1=C[C@H](COCc1ccccc1)O[C@@H]2C", "inhibition": "7.28%"}, {"smiles": "CN(C)Cc1cn(-c2ccc(-c3noc4c3C(=O)N(CC(=O)N3CCOCC3)CC4)cc2)nn1", "inhibition": "6.87%"}, {"smiles": "CCCOC1CCCN(C(=O)c2cc(COc3cncc(Cl)c3)on2)C1", "note": "(stereo not drawn)", "inhibition": "-19.1%"}, {"smiles": "O=S1(=O)c2ccc(Br)cc2OC[C@@H](Cc2ccccc2)N1Cc1cn(Cc2ccco2)nn1", "inhibition": "8.82%"}, {"smiles": "O=C(COc1ccccc1)Nc1ccc(N2CCN(C(=O)c3cccs3)CC2)cc1", "inhibition": "-0.29%"}, {"smiles": "CC(C)N1CCCCC(NC(=O)C(C)(C)C)C1=O", "note": "(stereo not drawn)", "inhibition": "0.07%"}, {"smiles": "O=C(CCC(=O)N1CCN(S(=O)(=O)c2ccc(Cl)cc2)CC1)NCc1cccc(C(F)(F)F)c1", "inhibition": "53% (active)"}, {"smiles": "CCCOc1ccc(F)cc1-c1cc(C(=O)Nc2ccc(F)cc2)[nH]n1", "inhibition": "-7.05%"}, {"smiles": "COc1ccc(C2Nc3ccccc3C(=O)N2Cc2cccs2)cc1COc1c(C)cccc1C", "note": "(stereo not drawn)", "inhibition": "14%"}, {"smiles": "CC(=O)Nc1nc2ncccn2c1-c1ccc(C(F)(F)F)cc1", "inhibition": "4.78%"}, {"smiles": "Cc1ccc(NC(=O)C(c2ccccc2)N2CCN(C(=O)c3ccco3)CC2)cc1", "note": "(stereo not drawn)", "inhibition": "3.53%"}, {"smiles": "COC(CNC(=O)[C@H](Cc1ccccc1)NC1(C(=O)NC2CCCCC2)CCCCC1)OC", "inhibition": "-36.3%"}, {"smiles": "O=C(CC(O)(C(F)(F)F)C(F)(F)F)Nc1ccc(Cl)c(Cl)c1", "inhibition": "74.9% (active)"}, {"smiles": "O=C(CSc1nc2sc3c(c2c(=O)n1-c1ccccc1)CCCC3)NN=Cc1ccc(OCc2ccccc2)cc1", "inhibition": "-6.12%"}, {"smiles": "COc1ccc(-n2c(SCC(=O)Nc3ccc(C)c(Cl)c3)nc3ccccc3c2=O)cc1", "inhibition": "2.13%"}, {"smiles": "Cc1ccc(-n2c(SCC(=O)Nc3cccc4ccccc34)nnc2-c2ccco2)cc1", "inhibition": "6.67%"}, {"smiles": "C=CCN1[C@H](CC(C)C)COc2cccc(N3CCCC3)c2S1(=O)=O", "inhibition": "14.6%"}, {"smiles": "CCOC(=O)c1ccc(NC(=O)CCn2c(=O)oc3ccccc32)cc1", "inhibition": "6.76%"}, {"smiles": "CCCCNc1nc2c(c(=O)n(C)c(=O)n2C)n1Cc1cccc(OC)c1", "inhibition": "53.5% (active)"}]}]}
